The panel holds about 83,000 compounds, 20% with a hit somewhere; the sample as a whole holds those more often.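 48-hour exposure, single concentration, 96-well plates; percent growth endpoint where 0 means no net growth. Active: below 10.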 Activity calls are given as the source filed them.
Test system: HOP-92 NSCLC
Assay: NCI-60 one-dose screen, 48 h (100 = growth as untreated, 0 = no growth, -100 = all killed)
Settings: 10 µM unless noted

Compound | growth
O=C(/C=C/c1ccc2ccccc2c1)Nc1ncc(Cc2ccccc2)s1 | 78.2% (inactive)
O=C1c2cc3c(cc2-c2c1c1ccc(F)cc1c(=O)n2CCCN1CCOCC1)OCO3 | 68.4% (inactive)
C=C1CC[C@@H](C(=O)OC)Cc2nc(C)ccc21 | 106% (inactive)
CCN1CCN(C(=O)[C@]23CCC(C)(C)C[C@@H]2C2=CC[C@@H]4[C@@]5(C)C/C(=C/c6cccnc6)C(=O)C(C)(C)[C@@H]5CC[C@@]4(C)[C@]2(C)CC3)CC1 | 9.8% (active)
Nc1c(C(=O)Nc2cccc3ccccc23)sc2nc3c(cc12)CCCC3 | 44% (inactive)
CC(C)(C)c1cc(-n2c(-c3ccc(Cl)cc3)nc3cc(C(=O)Nc4ccc(Cl)cc4)ccc32)n[nH]1 | 38.1% (inactive)
Fc1ccc(Nc2nnc(-c3ccc(Cl)cc3)o2)cc1 | 95.5% (inactive)
O=C1/C(=C\c2ccc(Br)o2)SC(=S)N1CCc1ccc(O)cc1 | 55.3% (inactive)
CC(=O)c1c(C)[nH]c(-c2nc3ccc(N4CCN(C)CC4)cc3[nH]2)c1-c1ccc2c(c1)OCCO2 | 39% (inactive)
COc1ccc2[nH]c(-c3ccc(Cl)cc3)cc(=O)c2c1 | 88.6% (inactive)
CCC1C(=O)COC1=O (stereo not drawn) | 80.6% (inactive)
COc1ccc(O)c(-c2cc(-c3ccc(Cl)cc3)c(C#N)c(=O)[nH]2)c1 | 36% (inactive)
C=C(C)[C@@H]1CC[C@]2(C)[C@H](CC[C@@H]3[C@H]4[C@H]5OC[C@@]4(CCC5(C)C)CC[C@]32C)[C@@]1(C)CCCN | 50.9% (inactive)
CN1CCN(CCOc2ccc(-c3cnc4c(-c5cccc(F)c5)cnn4c3)cc2)CC1 | 24.8% (inactive)
Cc1cc(N(CCNc2ccnc3cc(Cl)ccc23)Cc2ccco2)nc(Cl)n1 | -76.9% (active)
COc1ccc(CCN2C(=O)C(C)(C)SC2=S)cc1OC | 102% (inactive)
Cc1cc2nc3c4cc(O)ccc4n(CCN(C)C)c3nc2cc1C | 21.1% (inactive)
CCCCC(=O)OC1CCCCC1C (stereo not drawn) | 77.6% (inactive)
COc1ccc2c(c1)c(-c1nc(-c3c[nH]c4ncccc34)cs1)cn2CCCN1CCCCC1 | 24.9% (inactive)

Compound | growth
CC(=O)c1c(C)[nH]c(-c2nc3ccc(N4CCN(C)CC4)cc3[nH]2)c1-c1ccc(OCC2CCOCC2)cc1 | 37% (inactive)
Cc1nc([P+](c2ccccc2)(c2ccccc2)c2ccccc2)c(Sc2sc(-c3ccccc3)nc2[P+](c2ccccc2)(c2ccccc2)c2ccccc2)o1 | -18.9% (active)
NNC(=O)c1nc2ccccc2[nH]1 | 98.5% (inactive)
O=P(O)(c1ccccc1)c1ccccc1I | 83.9% (inactive)
COc1ccc(OC)c(-c2c(C#N)c(-c3ccco3)nc3c2c(-c2ccccc2)nn3-c2ccccc2)c1 | 78.5% (inactive)
CNC(=O)c1cc(Oc2ccc3nc(NC(=O)Nc4ccc(Cl)cc4)sc3c2)ccn1 | 63.3% (inactive)
Clc1cc(Cl)cc(Nc2ccc3c(OCCCN4CCOCC4)cccc3n2)c1 | 37.3% (inactive)
N#CC1=C(N)Oc2c(c(N)nn2-c2ccccc2)C1c1ccc(Cl)cc1Cl (stereo not drawn) | 86.9% (inactive)
CC(C)(C)c1ccc(OCCCCCCCN2CCNCC2)cc1 | 33.3% (inactive)
Cc1cc(Cl)nc(N(CCCNc2ccnc3cc(Cl)ccc23)Cc2ccco2)n1 | -3.26% (active)
CC1(C)NCCC[C@]2(C)[C@H]3CC[C@@H]4[C@H]5[C@H](C(=O)/C=C/c6ccccn6)CC[C@]5(CO)CC[C@@]4(C)[C@]3(C)CC[C@@H]12 | 35.6% (inactive)
NCCNc1nc(-c2ccccc2)nc2nc(-c3ccccc3)oc12 | 55.1% (inactive)
COc1cnc2c(c1)C(=O)c1c-2n(CCCNC(C)C)c(=O)c2cc([N+](=O)[O-])ccc12 | -80.1% (active)
COc1cnc2c(c1)C(=O)c1c-2n(CCCNC2=NCCS2)c(=O)c2cc([N+](=O)[O-])ccc12 | 24.9% (inactive)
CCC(c1ccc(OC)cc1)C(CC)c1ccc(O)c(CN2CCCCC2)c1 (stereo not drawn) | 52.2% (inactive)
COc1cc2nc(Cl)nc(Nc3cccc(C(=O)/C=C/c4ccccc4)c3)c2cc1OC | 82.2% (inactive)
CC1(C)C(=O)/C(=C\c2ccco2)C[C@]2(C)[C@H]3CC[C@@H]4[C@@H](C(=O)/C=C/c5ccco5)CC[C@@]4(C)[C@]3(C)CC[C@@H]12 | 17.6% (inactive)
CCCC1CCCCN1C(=O)OCC(C)C (stereo not drawn) | 113% (inactive)
Cc1ccc(-c2nn(Cc3cn(-c4cc(C)nc5ccccc45)nn3)c3ncnc(N)c23)cc1 | -0.284% (active)

From PubChem BioAssay (NCI)
